Test results taken from PubChem BioAssay AID743343 (Broad Institute, 2014).
Entries with a potency or affinity are not part of this list.

System: Drosophila melanogaster bursicon receptor LGR2 (rickets)
Experiment: blockers of bursicon-stimulated LGR2 cAMP reporter – cell-based, HEK293, CRE-luciferase reporter, cherry pick, set 2, dose response (AID 743343)
Conditions: bursicon-induced cAMP antagonist; series mostly up to 35 µM; activity change, negative = inhibition: at the top concentration; call rule not given here

Activity change, negative = inhibition, inactive:
COc1cccc(C#Cc2ccc([C@@H]3[C@@H](CO)N(C(=O)C4CCC4)[C@H]3C#N)cc2)c1 -11.3%
C[C@@H]1CN([C@H](C)CO)C(=O)c2cc(NC(=O)Nc3cccc4ccccc34)ccc2O[C@@H]1CN(C)C(=O)Nc1ccccc1 -8.77%
O=[N+]([O-])c1ccc(-c2cnc(SC(c3ccccc3)c3ccccc3)[nH]2)cc1 -31.3%
COc1ccccc1C=NNC(=O)c1ccncc1 17%
CCC(=O)N(C)C[C@H]1Oc2cc(C#CCC(C)C)ccc2S(=O)(=O)N([C@H](C)CO)C[C@@H]1C -1.03%
O=C(Cc1ccccc1Cl)Nc1cccnc1 10.2%
COc1ccc(N(CC(=O)NCc2cccs2)S(=O)(=O)c2ccc(C(C)=O)cc2)cc1 53.2%
Cc1noc2ncnc(Sc3ccc(Br)cc3)c12 -16.7%
O=C(Cn1ncc(Cl)c(Cl)c1=O)N1CCOCC1 7.73%
COc1ccccc1CNS(=O)(=O)c1ccc(N2CCCC2)cc1Br 10.3%
N#C[C@@H]1[C@H](c2ccc(C#CC3CCCCC3)cc2)[C@@H](CO)N1C(=O)c1cccc(F)c1 -28.7% [at 30 µM]
O=C(Nc1ccc(N2CCOCC2)c(S(=O)(=O)Nc2ccccc2Cl)c1)c1ccc(F)cc1 -14.4%
COc1ccccc1CN(C)C[C@@H]1OCc2cnnn2CCCC(=O)N([C@H](C)CO)C[C@H]1C 24.4%
C=CCn1c(SCC(=O)Nc2ncc(Cc3ccc(C)c(Cl)c3)s2)nnc1-c1ccncc1 47.3%
Cc1cccn2c(CNCC3(c4ccccc4)CCCC3)c(C(=O)N3CCOCC3)nc12 -3.35%
Cc1ccc(NC(=O)c2ncn(CC(=O)NCc3ccc4[nH]ccc4c3)n2)cc1C 33.6% [at 16 µM]
CCCCC(=O)N(C)c1c(C)nc2ccc(C(=O)N3CCCCC3)cn12 6.84%
CC(C)c1ccc(NC(=O)N2CCN(S(=O)(=O)c3ccccc3)CC2)cc1 7.94%
C[C@@H]1CN([C@H](C)CO)C(=O)Cc2cc(NC(=O)Nc3ccc(F)cc3)ccc2O[C@@H]1CN(C)CC1CCCCC1 -12.7%
CC(=O)c1ccc(S(=O)(=O)N2CCC(NC(=O)Nc3cccc(F)c3)CC2)cc1 17.5%
CC1CCN(C(=O)c2ccc(S(=O)(=O)Cc3cc(F)ccc3F)c([N+](=O)[O-])c2)CC1 -11.8%
Cc1cccc(Cn2ncc(Cl)c(Cl)c2=O)c1 6.59%
Cn1nnnc1Sc1ncnc2scc(-c3ccccc3C(F)(F)F)c12 -21.3%
Cc1ccc2nc(-c3ccc(NC(=O)c4cccnc4)cc3)oc2c1 -42%
C[C@@H]1CN([C@@H](C)CO)C(=O)c2cccc(NC(=O)Nc3ccc(C(F)(F)F)cc3)c2O[C@H]1CN(C)C(=O)Nc1cccc2ccccc12 -26.2%
CO[C@H]1CN(C)C(=O)c2ccc(NC(=O)c3ccc(-c4ccccc4)cc3)cc2OC[C@@H](C)NC[C@@H]1C 12.9%
C[C@H]1CN([C@@H](C)CO)C(=O)c2cc(NC(=O)Nc3ccccc3)ccc2O[C@H]1CN(C)Cc1ccc(-c2ccccc2)cc1 -25%
C[C@H](CO)N1C[C@H](C)[C@H](CN(C)Cc2ccccc2)Oc2c(NS(=O)(=O)c3cn(C)cn3)cccc2C1=O -3.04%
O=C(O)CSc1cc(NS(=O)(=O)c2cccc([N+](=O)[O-])c2)c2ccccc2c1O -26.4%
CNCc1ccccc1Sc1ccc(O)c(O)c1 -5.29%
C[C@@H]1CN([C@H](C)CO)C(=O)Cc2cc(NC(=O)CCC(F)(F)F)ccc2O[C@@H]1CN(C)CC1CCCCC1 0.312%
CC1CN(C(=O)c2cccc(S(=O)(=O)Nc3cc(Cl)ccc3Cl)c2)CC(C)O1 (centres undefined) 23%
C[C@H]1CN([C@@H](C)CO)C(=O)c2cc(C#CCc3ccccc3)cnc2O[C@H]1CN(C)Cc1ccccc1 -26.2%
C[C@@H]1CN([C@@H](C)CO)S(=O)(=O)c2ccc(C3=CCCC3)cc2O[C@H]1CN(C)C(=O)c1ccccc1 -16.4%
O=C(Cc1ccncc1)NCC[C@H]1CC[C@H](NC(=O)C2CCCC2)[C@H](CO)O1 -21.3%
COc1cc(CNCCO)cc(Cl)c1OCc1ccc(Cl)cc1Cl 1.33%
Cc1cc(Cl)ccc1OCCCC(=O)Nc1cc(S(=O)(=O)N2CCOCC2)ccc1N1CCOCC1 -26.5%
COc1ccc(CCNC(=O)C2CCN(S(=O)(=O)c3ccc(Cl)cc3)CC2)cc1OC 38.9%
O=C(NCCOc1ccccc1)[C@@H]1CCCN1C(=O)c1cccs1 -14% [at 16 µM]
